Assay results: PubChem BioAssay (NCI)
The panel holds about 83,000 compounds, 20% with a hit somewhere; the sample as a whole holds those more often.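 A percent growth of 40 corresponds to 60% growth inhibition; 0 means no net growth; -100 means all cells died. Active threshold: below 10.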 Calls of active or inactive are those of the source.

What was measured:
Test in all cases: NCI-60 one-dose screen, 48 h (100 = growth as untreated, 0 = no growth, -100 = all killed)
Conditions in all cases: 10 µM unless noted
SR leukemia = system: SR leukemia
RPMI-8226 leukemia = system: RPMI-8226 leukemia
OVCAR-8 ovarian = system: OVCAR-8 ovarian
OVCAR-5 ovarian = system: OVCAR-5 ovarian
OVCAR-4 ovarian = system: OVCAR-4 ovarian
SK-OV-3 ovarian = system: SK-OV-3 ovarian
IGROV1 ovarian = system: IGROV1 ovarian
OVCAR-3 ovarian = system: OVCAR-3 ovarian
HS 578T breast = system: HS 578T breast
NCI/ADR-RES ovarian = system: NCI/ADR-RES ovarian
T-47D breast = system: T-47D breast
BT-549 breast = system: BT-549 breast
MDA-MB-435 melanoma = system: MDA-MB-435 melanoma
SW-620 colon = system: SW-620 colon
MCF7 breast = system: MCF7 breast
HCT-116 colon = system: HCT-116 colon
HCC-2998 colon = system: HCC-2998 colon
KM12 colon = system: KM12 colon

Measured: growth

Cc1oc(-c2ccc(Cl)cc2)nc1/C=C/C(=O)c1ccccc1
inactive: SR leukemia 93.7% | RPMI-8226 leukemia 90.9% | OVCAR-8 ovarian 98.7% | OVCAR-5 ovarian 115% | OVCAR-4 ovarian 79.4% | SK-OV-3 ovarian 100% | IGROV1 ovarian 93% | OVCAR-3 ovarian 97.5% | HS 578T breast 100% | NCI/ADR-RES ovarian 104% | T-47D breast 79.5% | BT-549 breast 84.8% | MDA-MB-435 melanoma 103% | SW-620 colon 104% | MCF7 breast 49.9% | HCT-116 colon 99.5% | HCC-2998 colon 103% | KM12 colon 100%

O=c1oc2c(cnc3ccccc32)cc1-c1ccsc1
inactive: SR leukemia 95% | RPMI-8226 leukemia 96.6% | OVCAR-8 ovarian 94.6% | OVCAR-5 ovarian 114% | OVCAR-4 ovarian 88.4% | SK-OV-3 ovarian 104% | IGROV1 ovarian 103% | OVCAR-3 ovarian 108% | HS 578T breast 94.9% | NCI/ADR-RES ovarian 109% | T-47D breast 85.9% | BT-549 breast 100% | MDA-MB-435 melanoma 102% | SW-620 colon 96.8% | MCF7 breast 33.2% | HCT-116 colon 99.7% | HCC-2998 colon 123% | KM12 colon 94%

O=C(CSc1nc2ccc([N+](=O)[O-])cc2[nH]1)Nc1cccc(C(F)(F)F)c1
active: RPMI-8226 leukemia -11.8% | T-47D breast 6.1%
inactive: SR leukemia 14.5% | OVCAR-8 ovarian 13.8% | OVCAR-5 ovarian 63.5% | OVCAR-4 ovarian 12% | SK-OV-3 ovarian 27.1% | IGROV1 ovarian 41% | OVCAR-3 ovarian 20.7% | HS 578T breast 24.8% | NCI/ADR-RES ovarian 21.9% | BT-549 breast 16.5% | MDA-MB-435 melanoma 13.8% | SW-620 colon 28.2% | MCF7 breast 15.7% | HCT-116 colon 12.8% | HCC-2998 colon 30.7% | KM12 colon 17.1%

CNC(=O)c1cc(Oc2ccc3nc(NC(C)=O)sc3c2)ccn1
inactive: SR leukemia 85.4% | RPMI-8226 leukemia 93.8% | OVCAR-8 ovarian 99.9% | OVCAR-5 ovarian 103% | OVCAR-4 ovarian 95.9% | SK-OV-3 ovarian 107% | IGROV1 ovarian 104% | OVCAR-3 ovarian 105% | HS 578T breast 107% | NCI/ADR-RES ovarian 98.1% | T-47D breast 90.7% | BT-549 breast 96.9% | MDA-MB-435 melanoma 102% | SW-620 colon 112% | MCF7 breast 98.9% | HCT-116 colon 89.2% | HCC-2998 colon 107% | KM12 colon 98.2%

O=C(Cn1cc(CN2C(=O)c3ccccc3S2(=O)=O)nn1)Nc1nc2ccccc2s1
inactive: SR leukemia 121% | RPMI-8226 leukemia 107% | OVCAR-8 ovarian 102% | OVCAR-5 ovarian 101% | OVCAR-4 ovarian 100% | SK-OV-3 ovarian 79% | IGROV1 ovarian 93.4% | OVCAR-3 ovarian 102% | HS 578T breast 110% | NCI/ADR-RES ovarian 97.6% | T-47D breast 88.1% | BT-549 breast 97.9% | MDA-MB-435 melanoma 112% | SW-620 colon 105% | MCF7 breast 91.1% | HCT-116 colon 88% | HCC-2998 colon 113% | KM12 colon 103%

Cn1ccnc1C(=O)C(=O)Nc1ccc(CC(=O)Nc2ccccc2)cc1
inactive: SR leukemia 106% | RPMI-8226 leukemia 107% | OVCAR-8 ovarian 109% | OVCAR-5 ovarian 101% | OVCAR-4 ovarian 110% | SK-OV-3 ovarian 115% | IGROV1 ovarian 103% | OVCAR-3 ovarian 108% | HS 578T breast 101% | NCI/ADR-RES ovarian 103% | T-47D breast 112% | BT-549 breast 103% | MDA-MB-435 melanoma 101% | SW-620 colon 102% | MCF7 breast 92.1% | HCT-116 colon 114% | HCC-2998 colon 106% | KM12 colon 105%

CN1C(=O)/C(=C/c2ccc(C(=O)Nc3ncc(Cc4ccc(Cl)cc4)s3)cc2)SC1=S
inactive: SR leukemia 43.2% | RPMI-8226 leukemia 61.3% | OVCAR-8 ovarian 60.4% | OVCAR-5 ovarian 58.1% | OVCAR-4 ovarian 54.9% | SK-OV-3 ovarian 58% | IGROV1 ovarian 44.4% | OVCAR-3 ovarian 27.2% | HS 578T breast 42% | NCI/ADR-RES ovarian 37.5% | T-47D breast 37.8% | BT-549 breast 46.7% | SW-620 colon 28.9% | MCF7 breast 55.5% | HCT-116 colon 24.2% | HCC-2998 colon 59.3% | KM12 colon 21.1%
active: MDA-MB-435 melanoma -32%

c1cnc2[nH]cc(-c3csc(-c4cn(CCCN5CCOCC5)c5ccccc45)n3)c2c1
active: SR leukemia 2.93% | MDA-MB-435 melanoma 6.18%
inactive: RPMI-8226 leukemia 24.4% | OVCAR-8 ovarian 62.4% | OVCAR-5 ovarian 62.1% | OVCAR-4 ovarian 45.1% | SK-OV-3 ovarian 73.4% | IGROV1 ovarian 35.3% | OVCAR-3 ovarian 64.4% | HS 578T breast 28.5% | NCI/ADR-RES ovarian 60.1% | T-47D breast 27.1% | BT-549 breast 50.3% | SW-620 colon 39.5% | MCF7 breast 28.6% | HCT-116 colon 29.8% | HCC-2998 colon 58.6% | KM12 colon 28.1%

N#Cc1c(N)nnn1Cc1cc(=O)oc2c1ccc1ccccc12
inactive: SR leukemia 105% | RPMI-8226 leukemia 97.8% | OVCAR-8 ovarian 96.8% | OVCAR-5 ovarian 108% | OVCAR-4 ovarian 108% | SK-OV-3 ovarian 86% | IGROV1 ovarian 101% | OVCAR-3 ovarian 103% | HS 578T breast 101% | NCI/ADR-RES ovarian 99.4% | T-47D breast 92.3% | BT-549 breast 99.9% | MDA-MB-435 melanoma 105% | SW-620 colon 97.7% | MCF7 breast 92.6% | HCT-116 colon 106% | HCC-2998 colon 105% | KM12 colon 103%

O=[N+]([O-])c1ccc(-c2nc(N3CCOCC3)c3c4c(sc3n2)CCCC4)cc1
inactive: SR leukemia 76.4% | RPMI-8226 leukemia 109% | OVCAR-8 ovarian 99.8% | OVCAR-5 ovarian 95.4% | OVCAR-4 ovarian 92.2% | SK-OV-3 ovarian 81.2% | IGROV1 ovarian 75.2% | OVCAR-3 ovarian 93.8% | HS 578T breast 90.7% | NCI/ADR-RES ovarian 102% | T-47D breast 83.5% | BT-549 breast 82.3% | MDA-MB-435 melanoma 99.1% | SW-620 colon 95.1% | MCF7 breast 73.1% | HCT-116 colon 68.1% | HCC-2998 colon 102% | KM12 colon 95.5%

N#C/C(=C\c1ccc2ccccc2c1)c1cc2ccccc2[nH]1
inactive: SR leukemia 23.5% | RPMI-8226 leukemia 32.4% | OVCAR-8 ovarian 46.5% | OVCAR-5 ovarian 61.2% | OVCAR-4 ovarian 88.3% | SK-OV-3 ovarian 64% | IGROV1 ovarian 48.1% | HS 578T breast 25.8% | NCI/ADR-RES ovarian 12.4% | T-47D breast 32.9% | BT-549 breast 59.8% | SW-620 colon 15.8% | MCF7 breast 14.4% | HCT-116 colon 16.8% | HCC-2998 colon 60.4% | KM12 colon 25.5%
active: OVCAR-3 ovarian 7.91% | MDA-MB-435 melanoma -19%

Cn1cccc1C(=O)C1C(c2cccc([N+](=O)[O-])c2)C2C3CCCCC3CN2C12C(=O)Nc1ccc(Cl)cc12 (stereo not given)
active: SR leukemia 5.9% | IGROV1 ovarian 8.94%
inactive: RPMI-8226 leukemia 19.6% | OVCAR-8 ovarian 63.8% | OVCAR-5 ovarian 68.1% | OVCAR-4 ovarian 70.5% | SK-OV-3 ovarian 70.1% | OVCAR-3 ovarian 70.2% | HS 578T breast 55.7% | NCI/ADR-RES ovarian 51% | T-47D breast 36.7% | BT-549 breast 53.6% | MDA-MB-435 melanoma 56.3% | SW-620 colon 54.7% | MCF7 breast 34.1% | HCT-116 colon 14.9% | HCC-2998 colon 64.5% | KM12 colon 42.3%

O=[N+]([O-])C1C(c2ccccc2)C12c1ccccc1-c1ccccc12 (stereo not given)
active: SR leukemia -14.8% | RPMI-8226 leukemia -17.3% | OVCAR-8 ovarian -28% | SK-OV-3 ovarian 2.18% | OVCAR-3 ovarian -31.2% | NCI/ADR-RES ovarian -27.4% | BT-549 breast -42.3% | MDA-MB-435 melanoma -23.1% | SW-620 colon 3.12% | MCF7 breast 9.88% | HCT-116 colon -18.8% | HCC-2998 colon -18.8% | KM12 colon 1.09%
inactive: OVCAR-5 ovarian 23.9% | OVCAR-4 ovarian 57.2% | IGROV1 ovarian 20.5% | HS 578T breast 38.6% | T-47D breast 57.6%

CCOC(=O)c1[nH]c(=O)c2c(C)nc(-c3ccccc3)cc2c1O
inactive: SR leukemia 97% | RPMI-8226 leukemia 93.8% | OVCAR-8 ovarian 109% | OVCAR-5 ovarian 106% | OVCAR-4 ovarian 117% | SK-OV-3 ovarian 108% | OVCAR-3 ovarian 105% | HS 578T breast 98.4% | NCI/ADR-RES ovarian 103% | T-47D breast 101% | BT-549 breast 146% | MDA-MB-435 melanoma 109% | SW-620 colon 98.3% | MCF7 breast 92.7% | HCT-116 colon 95% | KM12 colon 110%
active: IGROV1 ovarian 1.43%

CC(=O)N1N=C(c2ccc(Nc3nc(Nc4ccc(Cl)cc4)nc(Nc4ccc(Cl)cc4)n3)cc2)CC1c1ccco1 (stereo not given)
inactive: SR leukemia 64.9% | RPMI-8226 leukemia 34.5% | OVCAR-8 ovarian 83.2% | OVCAR-5 ovarian 105% | OVCAR-4 ovarian 97.3% | SK-OV-3 ovarian 124% | IGROV1 ovarian 89.4% | OVCAR-3 ovarian 104% | HS 578T breast 114% | NCI/ADR-RES ovarian 93.5% | T-47D breast 67.6% | BT-549 breast 104% | MDA-MB-435 melanoma 84.5% | SW-620 colon 114% | MCF7 breast 83% | HCT-116 colon 91.3% | KM12 colon 92.7%

Nc1ncnc2c1N=C(c1ccc3c(c1)OCO3)CC(c1ccc([N+](=O)[O-])cc1)N2 (stereo not given)
inactive: SR leukemia 45.6% | RPMI-8226 leukemia 46.2% | OVCAR-8 ovarian 87.3% | OVCAR-5 ovarian 75.8% | OVCAR-4 ovarian 99% | SK-OV-3 ovarian 86% | OVCAR-3 ovarian 103% | HS 578T breast 74% | NCI/ADR-RES ovarian 82% | T-47D breast 72.4% | BT-549 breast 96.2% | MDA-MB-435 melanoma 79.8% | SW-620 colon 81.5% | MCF7 breast 63.2% | HCT-116 colon 66.6% | KM12 colon 78.4%
active: IGROV1 ovarian 3.46%
